Experimental data published in the supplement of paper PMC6555819.

What follows are sequences tested on VDR:RXRa (NR concentration 270 nM, RXRa partner concentration 90 nM) (assay: PBM binding z-score (relative to random genomic background probes); higher = stronger binding; sequences stand for … in GC…GCGATTGACAGCGTAGAATGAAGG).
Description: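 Protein-binding microarray (Agilent 4x180K custom design, double-stranded 60-nt probes: 5' GC cap, 34-nt variable region, 24-nt constant primer region; full probe sequence given). Purified or IVT nuclear receptor:RXRα heterodimers (3:1 NR:RXRα, mostly 270:90 nM) or homodimers were incubated for 1 h in PBS with 2% milk and no ligand, then detected with Alexa488 antibodies. Fluorescence from o1-orientation probes (~5 replicates averaged) was converted to z-scores against 500 random hg19 background probes. Variable regions are seed direct-repeat (DR0–DR5) sites, all their single-nucleotide variants and half-site ablations.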

First: AGTCAAAGTTCAATAGGTAACGTAAGATTCAGCT
Second: ACTAGCAGGCCCAGGGTCACTCAAGATTAGTCCG
The PBM binding z-score of the first is higher: 3.71 for the first, 2.19 for the second.

Compared with ACTAGTAGGCCAAGTTTGGGTCACTCAAACAAAG, TCGAGTAGGTTACAAATGGGGCATTCAGCTTTCT is lower in PBM binding z-score: 0.967 for the first, 0.216 for the second.

Going from ACTATTAGTAGACTTAGGGCAACCGATACGACGC to TCTAGCAGGCCAGGGGGTCACTCAAGAGGTACGG, the PBM binding z-score rises from -0.00967 to 4.25.

Going from GTAACGAGGGCAAAGTTGATAGCATCTGTCGACG to GTACCAATGTGAATAGGTCGTTGATGAGTAGGCG, the PBM binding z-score falls from 1.53 to -0.000523.

Compared with TCTTGTAGATCAAAGTTTAAGAAAGCCGAAGCCT, GATACAGGGTCAGCTAGAGGCAAGAGTATGGAAA is higher in PBM binding z-score: 0.555 for the first, 2.63 for the second.

First: AGAATGAGGTTACCCAAGATCAGGGAAACGCTTG
Second: TCGAGTAGGTTAGGGGCATTAAGAATGGCGTCGA
The PBM binding z-score of the first is higher: 1.55 for the first, 0.706 for the second.

Compared with CCTATTAGTTGACCATAAGGGCTACCGAAGCTCG, TTACCATGGTGAGCTGAGGTCGTTGATCCAACTC is higher in PBM binding z-score: 0.25 for the first, 1.57 for the second.

First: ACTAGCTGGTCAGCTGAGGTCACACACAATTCGG
Second: AGAATGAGGTTATACGTAGATCAGCGAAGAAAGT
The PBM binding z-score of the first is higher: 4.56 for the first, 0.978 for the second.

Compared with TTACCAAGGTGAAAGGTCGTTGTTGCACGCCTTG, ATCTCTAAGTAAGACTCAGTTCAGTGAAGAACGC is lower in PBM binding z-score: 3.24 for the first, 0.712 for the second.

Compared with ACTATCAGTTGAGACGAGGGCAACCGATAGGTTG, CCGACTGGGGCATAAGGTAACCATAAGCCAGCCC is lower in PBM binding z-score: 0.625 for the first, -0.407 for the second.

Going from CAAACTAGGTTACGAAAGGTCAAAGTCGAATGAC to TAGCCTAGGTCATTCACGGGCCAGTATAGAAAGC, the PBM binding z-score falls from 5.53 to 2.28.

Compared with ACTATTAGTTGAGACGCGGGCAACCGATAGGTTG, CCTAGCAGGCCAATCTGGGACACTCAAGGCTTGA is lower in PBM binding z-score: -0.235 for the first, -0.61 for the second.

Compared with TCTTGTAGATCAAGCAGGTTAAAAAAGCCTGAGT, TAGCCTAGGTCATTGGGCCGGTATAGTACGCATC is higher in PBM binding z-score: 1.04 for the first, 2.11 for the second.

ATATGTAGGTTAAGTGTCATTCAGGTTGGTTCGC and TAGCCTAGGTCATATCGGGCCAGTATACGCTATA are the same in PBM binding z-score: 2.28 for the first, 2.28 for the second.

First: ACTAGCAGGCCAAGTATGGGTCACTCAAACAAAG
Second: TCATATAGGTAAGGGTGAAAGTCGAACGATATGA
The PBM binding z-score of the first is lower: 0.573 for the first, 0.991 for the second.

First: TCTACAGGGTCAAAGGCCAGAGTACGAATGTCGA
Second: ATCGGAAGGTCGTGAGGTGAGTATACAGAAAGGC
The PBM binding z-score of the first is higher: 4.56 for the first, 2.1 for the second.

Going from GCTAGCAGCCCATTTGGGTCACTCAATGACGGGC to TCTTGTAGATCAATAGAGTTTAAGAAAGTGCGCT, the PBM binding z-score rises from -0.389 to 1.23.

First: CAAACTAGGTCACGAAAGGTCCAAGTCGAATGAC
Second: TATACAGGCTCAAAGGCCAGAGTACGAATGTCGA
The PBM binding z-score of the first is higher: 3.82 for the first, -0.106 for the second.

First: GGAACGAGGGCAAGTTGATAGGAGAGTTTGATGG
Second: CCTACTGGGCCATCTGGTCATTGATATCAACGTT
The PBM binding z-score of the first is higher: 0.886 for the first, -0.267 for the second.

Compared with GCGACTGTGGCAAAGCAGGTTACCATAAGGTTGG, AGTATTAGTTGAGACGAGGGCAACCGATAGGTTG is higher in PBM binding z-score: -0.352 for the first, 0.873 for the second.
